{
  "source": "PubChem BioAssay AID651774",
  "about": "(Broad Institute, 2012)",
  "note": "Results with a measured potency or affinity are listed apart. Activity calls are given as the source filed them. No rule for the calls is given here.",
  "data": [
    {"experiment": "cytotoxicity in HeLa cells, dose response, cytotoxicity control, cell-based, 24 h, dry powder (AID 651774)", "conditions": "HeLa viability, CellTiter-Glo ATP luminescence; series mostly up to 35 µM; activity change, negative = cytotoxicity: at the top concentration", "values": [
      {"smiles": "CC(C)NC(=O)Cc1ccc(-c2ccccc2)cc1", "activity change, negative = cytotoxicity": "-0.68% (inactive)"},
      {"smiles": "CN(C)C(=O)Cc1ccc(-c2ccccc2)cc1", "activity change, negative = cytotoxicity": "4.1% (inactive)"},
      {"smiles": "O=C(Cc1ccc(-c2ccccc2)cc1)NC1CCCCC1", "activity change, negative = cytotoxicity": "-10.4% (inactive)"},
      {"smiles": "O=C(Cc1ccccc1Cl)NC1CCCC1", "activity change, negative = cytotoxicity": "-2.88% (inactive)"},
      {"smiles": "O=C(Cc1ccccc1I)NC1CCCC1", "activity change, negative = cytotoxicity": "-0.327% (inactive)"},
      {"smiles": "CC(C(=O)NC1CCCC1)c1ccc(-c2ccccc2)cc1", "note": "(centres undefined)", "activity change, negative = cytotoxicity": "6.08% (inactive)"},
      {"smiles": "O=C(Cc1ccc(-c2ccccc2)cc1)N1CCOCC1", "activity change, negative = cytotoxicity": "6.81% (inactive)"},
      {"smiles": "CC(C)c1ccc(CNc2nnnn2C)cc1", "activity change, negative = cytotoxicity": "-2.45% (inactive)"},
      {"smiles": "O=C(Cc1ccccc1C(F)(F)F)NC1CCCC1", "activity change, negative = cytotoxicity": "5.34% (inactive)"},
      {"smiles": "Cn1nnnc1NCc1ccc(N2CCCC2)cc1", "activity change, negative = cytotoxicity": "-3.44% (inactive)"},
      {"smiles": "O=C(Cc1ccc(-c2ccccc2)cc1)N1CCCC1", "activity change, negative = cytotoxicity": "10.1% (inactive)"},
      {"smiles": "COc1ccccc1CC(=O)NC1CCCC1", "activity change, negative = cytotoxicity": "-4.73% (inactive)"},
      {"smiles": "CN(Cc1ccc(N2CCCC2)cc1)c1nnnn1C", "activity change, negative = cytotoxicity": "-7.51% (inactive)"},
      {"smiles": "O=C(Cc1ccc(-c2ccccc2)cc1)NC1CCOCC1", "activity change, negative = cytotoxicity": "-3.83% (inactive)"},
      {"smiles": "CCn1nnnc1NCc1ccc(C(F)(F)F)cc1", "activity change, negative = cytotoxicity": "-7.68% (inactive)"},
      {"smiles": "O=C(Cc1ccc(-c2ccccc2)cc1)NC1CCCC1", "outcome": "inactive"},
      {"smiles": "CCCn1nnnc1NCc1ccc(C(C)C)cc1", "activity change, negative = cytotoxicity": "-5.13% (inactive)"},
      {"smiles": "CC(C)n1nnnc1NCc1ccc(N2CCCC2)cc1", "activity change, negative = cytotoxicity": "-3.65% (inactive)"},
      {"smiles": "CN(Cc1ccc(N2CCCC2)cc1)c1nnn(C)n1", "activity change, negative = cytotoxicity": "-15% (inactive)"},
      {"smiles": "O=C(Cc1ccccc1-c1ccccc1)NC1CCCC1", "activity change, negative = cytotoxicity": "-7.46% (inactive)"},
      {"smiles": "O=C(Cc1ccc(-c2ccccn2)cc1)NC1CCCC1", "activity change, negative = cytotoxicity": "-8.44% (inactive)"},
      {"smiles": "Cc1ccc(CC(=O)NC2CCCC2)cc1", "activity change, negative = cytotoxicity": "-14.5% (inactive)"},
      {"smiles": "CCn1nnc(NCc2ccc(N3CCCC3)cc2)n1", "outcome": "inactive"},
      {"smiles": "COc1cccc(CC(=O)NC2CCCC2)c1", "activity change, negative = cytotoxicity": "-2.49% (inactive)"}
    ]}
  ]
}
